Binding signal data for 17 sequences are collected here from PMC11006913.

Residue numbers refer to the chain shown, from its start.

Chain of HOXA2 (O43364 129-215 R185K): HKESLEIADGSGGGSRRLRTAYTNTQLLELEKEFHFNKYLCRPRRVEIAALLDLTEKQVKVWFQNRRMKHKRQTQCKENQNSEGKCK

One assay addresses HOXA2 (Homo sapiens, UniProt O43364 129-215, R185K). The experiment in a line: PBM; 200 nM protein, PBS. The note with it: dsDNA, one strand shown.
For GCAGCTGC, the binding signal is 10.3 upbm affinity estimate (log intensity, higher = more binding, comparable within an allelic series). Same read-out and setting: for GCCCGGGC the value was 9.77 upbm affinity estimate (log intensity, higher = more binding, comparable within an allelic series); for CCAGGGGC, 10.2 upbm affinity estimate (log intensity, higher = more binding, comparable within an allelic series). For the sequence GGGGCCCC, the binding signal was 10.2 upbm affinity estimate (log intensity, higher = more binding, comparable within an allelic series).

The target of another assay is HOXA4 (Homo sapiens, UniProt Q00056 201-287). The experiment in a line: PBM; 200 nM protein, PBS. The following applies: dsDNA, one strand shown.
Chain of HOXA4 (Q00056 201-287): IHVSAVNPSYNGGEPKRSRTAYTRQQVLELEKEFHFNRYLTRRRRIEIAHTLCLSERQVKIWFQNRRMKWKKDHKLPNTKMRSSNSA
With CACGCCCC, the binding signal was 9.74 upbm affinity estimate (log intensity, higher = more binding, comparable within an allelic series). Turning to GGGGCTCA, the binding signal was 9.76 upbm affinity estimate (log intensity, higher = more binding, comparable within an allelic series).

CCCGTCCC: the binding signal is 9.89 upbm affinity estimate (log intensity, higher = more binding, comparable within an allelic series).

As to GTGGATTA, the binding signal is 10.8 upbm affinity estimate (log intensity, higher = more binding, comparable within an allelic series).

A further assay deals with HOXC10 (Homo sapiens, UniProt Q9NYD6 254-340, K271E). Briefly: PBM; 200 nM protein, PBS. The note with it: dsDNA, one strand shown.
Chain of HOXC10 (Q9NYD6 254-340 K271E): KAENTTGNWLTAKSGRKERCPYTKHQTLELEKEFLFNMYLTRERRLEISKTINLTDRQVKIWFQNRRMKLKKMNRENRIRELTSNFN
For the sequence GCCCGGGC, the binding signal was 10.1 upbm affinity estimate (log intensity, higher = more binding, comparable within an allelic series). ATATTAAT: the binding signal was 11.8 upbm affinity estimate (log intensity, higher = more binding, comparable within an allelic series). ATTTATGG: the binding signal is 11.7 upbm affinity estimate (log intensity, higher = more binding, comparable within an allelic series). Still for that read-out and setting: for CTGCTGGC the value was 9.97 upbm affinity estimate (log intensity, higher = more binding, comparable within an allelic series).

Another assay concerns the target T1, SIX6 (Homo sapiens, UniProt O95475 114-200, L167V).
T1 sequence: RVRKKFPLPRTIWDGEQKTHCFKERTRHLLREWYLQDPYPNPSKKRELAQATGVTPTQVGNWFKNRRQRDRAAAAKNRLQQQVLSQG
The experiment in a line: PBM; 200 nM protein, PBS. The following applies: dsDNA, one strand shown.
Consider CACGCCCC, for which the binding signal was 8.99 upbm affinity estimate (log intensity, higher = more binding, comparable within an allelic series). Same read-out and setting: as for AGGTGCCC, the figure is 8.9 upbm affinity estimate (log intensity, higher = more binding, comparable within an allelic series). The same measure, in the same setting: as for CCGTCGCC, the figure is 8.83 upbm affinity estimate (log intensity, higher = more binding, comparable within an allelic series); as for GCAGCTGC, 9.06 upbm affinity estimate (log intensity, higher = more binding, comparable within an allelic series). Same read-out and setting: for CCAGGGGC the value was 8.8 upbm affinity estimate (log intensity, higher = more binding, comparable within an allelic series). Take AGACTATC: the binding signal was 10 upbm affinity estimate (log intensity, higher = more binding, comparable within an allelic series). On to GGGGCCCC, for which the binding signal was 8.99 upbm affinity estimate (log intensity, higher = more binding, comparable within an allelic series). The same measure, in the same setting: as for CGCACCGC, the figure is 8.96 upbm affinity estimate (log intensity, higher = more binding, comparable within an allelic series).

Regarding ACGCAACG, the binding signal is 9.19 upbm affinity estimate (log intensity, higher = more binding, comparable within an allelic series). On the same count and under the same terms, for CTGCTGGC the value was 8.93 upbm affinity estimate (log intensity, higher = more binding, comparable within an allelic series).

The next assay concerns the target T2, SIX6 (Homo sapiens, UniProt O95475 114-200).
T2 sequence: T1 sequence with V54L
Briefly: PBM; 200 nM protein, PBS. The following applies: dsDNA, one strand shown.
CACGCCCC: the binding signal is 9.08 upbm affinity estimate (log intensity, higher = more binding, comparable within an allelic series). On to AGGTGCCC, for which the binding signal was 8.78 upbm affinity estimate (log intensity, higher = more binding, comparable within an allelic series). The same measure, in the same setting: as for CCGTCGCC, the figure is 8.87 upbm affinity estimate (log intensity, higher = more binding, comparable within an allelic series). On the same count and under the same terms, for GCAGCTGC the value was 9.1 upbm affinity estimate (log intensity, higher = more binding, comparable within an allelic series); for CCCTGATC, 10.2 upbm affinity estimate (log intensity, higher = more binding, comparable within an allelic series); for CCAGGGGC, 8.88 upbm affinity estimate (log intensity, higher = more binding, comparable within an allelic series). Still for that read-out and setting: for AGACTATC the value was 10.2 upbm affinity estimate (log intensity, higher = more binding, comparable within an allelic series); for GGGGCCCC, 8.93 upbm affinity estimate (log intensity, higher = more binding, comparable within an allelic series); for CGCACCGC, 8.97 upbm affinity estimate (log intensity, higher = more binding, comparable within an allelic series). Regarding ACGCAACG, the binding signal is 9.12 upbm affinity estimate (log intensity, higher = more binding, comparable within an allelic series). Regarding CTGCTGGC, the binding signal was 8.83 upbm affinity estimate (log intensity, higher = more binding, comparable within an allelic series).
